From PubChem BioAssay
Calls of active or inactive are those of the source.

Assays:
[1] = A549 cell viability effects, profiling panel, calcein-AM fluorescence, 48 h, basal (AID 1162); details: higher = more signal; also: test concentration not given here
[2] = adipocyte viability effects, profiling panel, cell-based, 3T3-L1 adipocytes, calcein-AM fluorescence, 48 h, basal (AID 1163); details: 3T3-L1 adipocytes viability, higher = more signal; also: test concentration not given here
[3] = HepG2 cell viability effects, profiling panel, calcein-AM fluorescence, 48 h, basal (AID 1164); details: higher = more signal; also: test concentration not given here
[4] = MM1S cell viability effects, profiling panel, calcein-AM fluorescence, 48 h, basal (AID 1165); details: higher = more signal;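 also: viability of MM1S multiple myeloma cells under basal unstimulated conditions; test concentration not given here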
[5] = basal RPMI8226 viability, no added stimulus, profiling panel, cell-based, calcein-AM fluorescence, 48 h, PK04 Diversity Set (AID 1166); details: RPMI8226 myeloma viability, higher = more signal;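 also: cells grown under basal conditions without added stimulus; test concentration not given here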
[6] = basal HepG2 mitochondrial membrane potential changes, profiling panel, cell-based, JC-1 fluorescence, 24 h, 100 nL compound (AID 1167); details: higher = more signal; also: test concentration not given here
[7] = basal 3T3-L1 adipocyte mitochondrial potential changes, profiling panel, cell-based, JC-1 fluorescence, 3T3-L1 adipocytes, 24 h, 100 nL compound (AID 1168); details: JC-1 mitochondrial fluorescence, higher = more signal, called active from +8 up or from −8 down; also: test concentration not given here
[8] = basal RPMI8226 mitochondrial membrane potential changes, profiling panel, cell-based, JC-1 fluorescence, 24 h, 100 nL compound (AID 1169); details: RPMI8226 myeloma, JC-1 mitochondrial potential fluorescence, higher = more signal; also: test concentration not given here
[9] = basal MM1S mitochondrial membrane potential changes, profiling panel, cell-based, JC-1 fluorescence, 24 h, 100 nL compound (AID 1170); details: higher = more signal; also: test concentration not given here
[10] = A549 lung cancer cell viability effects, profiling panel, resazurin fluorescence, 24 h, PK04 Diversity Set (AID 1171); details: higher = more signal, called active from +8 up or from −8 down; also: test concentration not given here
[11] = HepG2 liver cancer cell viability effects, profiling panel, resazurin fluorescence, 24 h, PK04 Diversity Set (AID 1172); details: higher = more signal; also: test concentration not given here
[12] = basal S. cerevisiae growth modulation, no modifier, primary screen, OD600, strain BY4716, 24 h, basal condition (AID 1173); details: OD600, 24 h, higher = more signal, called active from +8 up or from −8 down
[13] = MM1S myeloma cell viability, profiling panel, resazurin fluorescence, basal, 24 h, PK04 Diversity Set (AID 1174); details: higher = more signal, called active from +8 up or from −8 down;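 also: MM1S multiple myeloma cell line; test concentration not given here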
[14] = molecular target: Dihydroorotate dehydrogenase (quinone), mitochondrial (Plasmodium falciparum (isolate 3D7)) (UniProt Q08210); test: PfDHODH enzyme inhibitors, primary screen, biochemical, C-terminal His tag, absorbance 600 nm (AID 1175); details: DCIP absorbance 600 nm, higher = more signal, called active from +8 up or from −8 down;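 also: recombinant parasite enzyme with a five histidine tag at its C terminus; test concentration not given here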
[15] = S. cerevisiae RM11-1a growth modifiers, primary screen, strain RM11-1a, OD600, basal, 24 h (AID 1177); details: OD600, 24 h, higher = more signal, called active from +8 up or from −8 down;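 also: cultures grown under basal conditions with no added stressor; test concentration not given here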
[16] = E. coli acrAB mutant growth effects, primary screen, E. coli filamentation inducers, strain DRC39, OD650, 24 h (AID 1178); details: higher = more signal, called active from +8 up or from −8 down;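 also: growth measured as culture turbidity by optical density at 650 nm; test concentration not given here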
[17] = E. coli acrAB mutant growth effects, primary screen, E. coli filamentation inducers, strain DRC39, OD650, 48 h (AID 1179);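 also: screen aims at cell division blockers that make cells filament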; details: E. coli DRC39 delta-acrAB growth, higher = more signal, called active from +8 up or from −8 down
[18] = RPMI8226 myeloma cell viability, profiling panel, resazurin fluorescence, basal, 24 h, PK04 Diversity Set (AID 1180); details: higher = more signal;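 also: RPMI8826 multiple myeloma cell line at 5000 cells per well; test concentration not given here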
[19] = molecular target: E3 ubiquitin-protein ligase XIAP (Homo sapiens) (UniProt P98170); test: XIAP binders, primary screen, biophysical, small-molecule microarray, fluorescence 635 nm (AID 1181); details: small-molecule microarray binding, higher = more signal;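 also: score merges 667 nm emission and signal to noise over triplicate slides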
Chain of E3 ubiquitin-protein ligase XIAP (Homo sapiens) (P98170 whole entry, looked up): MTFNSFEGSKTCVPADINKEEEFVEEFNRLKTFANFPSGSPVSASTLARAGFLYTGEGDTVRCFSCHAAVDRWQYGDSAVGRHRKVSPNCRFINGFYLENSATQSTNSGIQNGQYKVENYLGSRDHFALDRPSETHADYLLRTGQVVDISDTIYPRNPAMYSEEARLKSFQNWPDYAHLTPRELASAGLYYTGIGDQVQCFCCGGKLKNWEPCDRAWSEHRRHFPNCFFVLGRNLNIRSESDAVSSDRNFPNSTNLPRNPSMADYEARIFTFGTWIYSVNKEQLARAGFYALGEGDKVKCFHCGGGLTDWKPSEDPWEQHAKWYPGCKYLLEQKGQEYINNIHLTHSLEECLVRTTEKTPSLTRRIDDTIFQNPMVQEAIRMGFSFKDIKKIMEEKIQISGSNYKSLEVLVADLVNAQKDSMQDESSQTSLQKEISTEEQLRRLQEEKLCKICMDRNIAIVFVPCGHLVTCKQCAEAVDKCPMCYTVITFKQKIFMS

Chain of Dihydroorotate dehydrogenase (quinone), mitochondrial (Plasmodium falciparum (isolate 3D7)) (Q08210 whole entry, looked up): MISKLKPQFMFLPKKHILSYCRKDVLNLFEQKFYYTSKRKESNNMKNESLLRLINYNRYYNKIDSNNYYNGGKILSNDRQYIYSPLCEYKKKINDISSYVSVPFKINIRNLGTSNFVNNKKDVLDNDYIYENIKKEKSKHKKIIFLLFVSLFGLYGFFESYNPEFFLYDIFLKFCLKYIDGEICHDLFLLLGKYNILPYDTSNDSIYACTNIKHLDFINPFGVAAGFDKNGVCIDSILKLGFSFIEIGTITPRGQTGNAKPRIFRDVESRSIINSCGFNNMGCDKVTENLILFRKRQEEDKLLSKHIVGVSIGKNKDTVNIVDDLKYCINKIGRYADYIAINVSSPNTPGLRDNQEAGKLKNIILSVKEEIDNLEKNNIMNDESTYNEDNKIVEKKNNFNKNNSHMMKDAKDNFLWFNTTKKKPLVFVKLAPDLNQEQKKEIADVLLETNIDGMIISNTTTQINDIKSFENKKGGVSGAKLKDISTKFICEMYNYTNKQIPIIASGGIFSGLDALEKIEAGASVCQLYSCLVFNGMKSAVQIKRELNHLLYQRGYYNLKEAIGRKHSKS

| SMILES | z-score [1] | z-score [2] | z-score [3] | z-score [4] | z-score [5] | z-score [6] | z-score [7] | z-score [8] | z-score [9] | z-score [10] | z-score [11] | z-score [12] | z-score [13] | composite z-score [14] | z-score [15] | z-score [16] | z-score [17] | z-score [18] | composite z-score [19] |
| --- | --- | --- | --- | --- | --- | --- | --- | --- | --- | --- | --- | --- | --- | --- | --- | --- | --- | --- | --- |
| CCCC[C@H]1OB(O)C[C@H]2C1=C(COC)C[C@H]1C(=O)N(Cc3ccccc3)C(=O)[C@H]12 | 0.485 | 0.938 | -0.0393 | 0.405 | -0.537 | 0.987 | 0.835 (inactive) | 0.361 | 1.46 | 0.272 (inactive) | 1.13 | -3.65 (inactive) | 0.518 (inactive) | 0.282 (inactive) | -1.67 (inactive) | 2.53 (inactive) | 0.942 (inactive) | 0.283 | -0.12 |
| O=C1c2ccccc2[C@](Cc2ccccc2I)(C(=O)O)[C@H](c2ccc(CO)cc2)N1C1CCCCC1 | 0.0699 | 2.82 | -0.0275 | 0.832 | -3.14 | 0.0952 | -0.641 (inactive) | -0.193 | 0.148 | 1.07 (inactive) | -0.221 | -1.14 (inactive) | 1.8 (inactive) | -0.0088 (inactive) | -1.05 (inactive) | 0.938 (inactive) | 0.832 (inactive) | 1.36 | 0.0225 |
| Cc1ccc(S(=O)(=O)c2cc3oc2CC[C@@H](CO)NC(=O)N(C)Cc2cn(nn2)C[C@H](Cc2ccccc2)NC3=O)cc1 | 1.66 | -0.129 | 0.372 | -0.971 | 1.28 | 1.35 | 0.856 (inactive) | 0.501 | 0.536 | 1.39 (inactive) | 1.02 | -2.64 (inactive) | 1.42 (inactive) | 0.164 (inactive) | 0.288 (inactive) | 1.74 (inactive) | 1.3 (inactive) | 1.03 | 0.0975 |
| CN(C)CCCC[C@@H]1NC(=O)[C@@H]2C[C@H](C(=O)O)[C@H](c3ccc(O)cc3)N2C1=O | -0.533 | 1.36 | -1.03 | -3.01 | -0.102 | 1.26 | 0.292 (inactive) | -0.0425 | -0.971 | -0.385 (inactive) | -1.15 | -0.976 (inactive) | 1.2 (inactive) | -0.621 (inactive) | -0.422 (inactive) | 0.994 (inactive) | -0.0998 (inactive) | 0.493 | 0.101 |
| CO[C@H]1COC(=O)[C@H](Cc2ccccc2)NC(=O)CC=C[C@@H](C)[C@H](OC)COC(=O)CC=C[C@@H]1C | -0.0862 | -0.557 | 0.5 | 0.214 | 1.71 | 0.00562 | 0.954 (inactive) | -0.791 | 0.411 | 0.174 (inactive) | 0.471 | -1.43 (inactive) | 0.0446 (inactive) | 0.0048 (inactive) | -1.06 (inactive) | 0.373 (inactive) | 0.53 (inactive) | 0.562 | 0.0525 |
| O=C1OCCC=C[C@H]2OC34C=CCN(Cc5ccccc5)C(=O)[C@H]3N(CCO)C(=O)[C@@H]4C12 (stereo not given in full) | -0.0905 | 1.64 | -0.781 | 0.918 | -0.125 | 0.207 | 0.903 (inactive) | 0.374 | 0.183 | -0.727 (inactive) | -0.21 | -1.5 (inactive) | 0.768 (inactive) | -1.19 (inactive) | -2.28 (inactive) | 1.27 (inactive) | 0.627 (inactive) | 0.47 | -0.569 |
| O=C(CS)NCCCCCNC(=O)[C@H]1C[C@H]2C(=O)N[C@@H](Cc3ccccc3)C(=O)N2[C@H]1c1ccc(O)cc1 | -0.142 | 1.62 | -1.02 | -0.193 | 0.575 | 0.248 | 0.765 (inactive) | -0.539 | 0.368 | 0.411 (inactive) | 0.0833 | 0.359 (inactive) | 1.19 (inactive) | 0.44 (inactive) | 0.895 (inactive) | 0.394 (inactive) | 0.102 (inactive) | 0.833 | 0.0123 |
| COC(=O)c1c(CC[C@@H](CO)NC(=O)N[C@H](Cn2cc(-c3cncn3C)nn2)C(C)C)oc(C(C)=O)c1C(=O)OC | 0.128 | 1.93 | -0.102 | 0.191 | -0.344 | 0.57 | 1.43 (inactive) | -0.444 | -0.289 | -0.169 (inactive) | -0.623 | -0.476 (inactive) | 0.254 (inactive) | -4.63 (inactive) | -1.06 (inactive) | 2.37 (inactive) | 1.47 (inactive) | -0.0832 | -0.0884 |
| O=C1O[C@@H](c2ccccc2)[C@@H](c2ccccc2)N2[C@@H](c3ccccc3OCCO)[C@]3(C(=O)Nc4ccc(C#CC5=CCCCC5)cc43)[C@@H](C(=O)O)[C@H]12 | -1 | 1.61 | -0.992 | -3.39 | -4.65 | -3.81 | 4.74 (inactive) | -1.07 | -0.999 | 0.289 (inactive) | 0.172 | -0.5 (inactive) | -2.81 (inactive) | -4.84 (inactive) | 3.46 (inactive) | 0.175 (inactive) | 0.45 (inactive) | -5.59 | 0.105 |
| CO[C@@H]1COC(=O)CC=C[C@H](C)COC(=O)[C@H](Cc2ccccc2)NC(=O)CC=C[C@H]1C | 0.392 | 0.509 | 0.674 | 0.305 | 0.333 | 0.883 | 0.258 (inactive) | -0.146 | -0.597 | -0.145 (inactive) | 0.0057 | -1.95 (inactive) | 0.266 (inactive) | 0.519 (inactive) | -1.02 (inactive) | 0.131 (inactive) | -0.0502 (inactive) | -0.094 | 0.0896 |
